This is an account of results in PubChem BioAssay (NCATS).

Unmarked numbers belong to inactive results. For some of these results: Measured potencies and affinities stand elsewhere. Calls of active or inactive are those of the source. How the calls were made is not given here.

For experiment [1] the following is noted: Ebola virus entry assay, green fluorescence channel.
The conditions of experiment [2]: Ebola virus entry assay, blue channel fluorescence.
Wherever efficacy is given: 0% is about no effect.

In the case of `CCCC(CCC)(C(=O)OCC)C(=O)OCC`, the efficacy in experiment [1] is 21%. The call in experiment [2] was inactive.

For the compound `CC(=O)CC/C=C(\C)CC/C=C(\C)CC/C=C(\C)CCC=C(C)C`, the efficacy in experiment [1] is -14.5%. Also, in experiment [2], the result was inactive.

Turning to `O=C(O)/C=C(\CC(=O)O)C(=O)O`, the efficacy in experiment [1] is -11%. In addition, the outcome in experiment [2] was inactive.

Regarding `N=C(N)N`, the efficacy in experiment [1] was 19.5%. For the same compound, the call in experiment [2] was inactive.

As for `COC(=O)c1cccnc1`, in experiment [1], the efficacy is 12.2%. Further, the compound was classed as inactive in experiment [2].

Take `CCOC(N)=O`: the efficacy in experiment [1] is -34.6%. The outcome in experiment [2] was inactive.

As for `Cc1cc2nc3c(=O)[nH]c(=O)nc-3n(C[C@H](O)[C@H](O)[C@H](O)CO)c2cc1C`, the efficacy in experiment [1] is 67.6%. Further, in experiment [2], the call was inactive.

As to `CC(C(=O)O)c1ccc2c(c1)[nH]c1ccc(Cl)cc12` (stereo not drawn), the efficacy in experiment [1] is -20.7%. In experiment [2], the result was inactive.

In the case of `CCCCCCCCCCCCCCCC(=O)O`, the efficacy in experiment [1] is -6.91%. Also, the outcome in experiment [2] was inactive.

On to `Nc1ncnc2c1ncn2[C@@H]1O[C@H](COP(=O)(O)O)[C@@H](O)[C@H]1O`, for which, in experiment [1], the efficacy was 14.6%. Besides, the result in experiment [2] was inactive.

As to `CCCN1CCCC[C@H]1C(=O)Nc1c(C)cccc1C`, the efficacy in experiment [1] is 17.3%. Moreover, in experiment [2], the outcome was inactive.

`CCOC(=O)C1=C(C)NC(C)=C(C(=O)OC)C1c1cccc([N+](=O)[O-])c1` (stereo not drawn): the efficacy in experiment [1] is 20.7%. For the same compound, in experiment [2], the call was inactive.

For the compound `CC(C(=O)O)c1ccc2c(c1)CC(=O)c1ccccc1S2` (stereo not drawn), the efficacy in experiment [1] was 23.3%. In experiment [2], the compound was called inactive.

As to `C[N+](C)(C)CCOC(N)=O`, in experiment [1], the efficacy is 12.2%. Further, the call in experiment [2] was inactive.

Regarding `Clc1ccccc1N1CCNCC1`, the efficacy in experiment [1] was -17.1%. Further, the outcome in experiment [2] was inactive.

`CC1(C)Oc2ccc(C#N)cc2[C@@H](N2CCCC2=O)[C@@H]1O`: in experiment [1], the efficacy was -10.5%. Moreover, the compound was classed as inactive in experiment [2].

`O=C(O)c1ccccc1C(=O)Nc1ccc(S(=O)(=O)Nc2nccs2)cc1`: the efficacy in experiment [1] was -12.6%. Moreover, the result in experiment [2] was inactive.

Regarding `Oc1ccc(OCc2ccccc2)cc1`, the efficacy in experiment [1] was 14.9%. The compound was called inactive in experiment [2].

Consider `CO/N=C(/C(=O)N[C@@H]1C(=O)N2C(C(=O)[O-])=C(C[n+]3ccn4ncccc43)CS[C@H]12)c1nsc(N)n1`, for which the efficacy in experiment [1] is 12.5%. In experiment [2], the outcome was inactive.

As to `O=S(=O)(O)c1ccc(O)cc1`, the efficacy in experiment [1] was 20.2%. Further, the compound was called inactive in experiment [2].

On to `CC(=O)OCC1=C(C(=O)O)N2C(=O)[C@@H](NC(=O)Cc3cccs3)[C@H]2SC1`, for which the efficacy in experiment [1] was -9.53%. Besides, the compound was called inactive in experiment [2].

On to `C[C@]12CC[C@H]3[C@@H](CCC4=CC(=O)CC[C@@H]43)[C@@H]1CC[C@@H]2OC(=O)CCc1ccco1`, for which the efficacy in experiment [1] is -14.7%. Further, the compound was called inactive in experiment [2].

For `CS(=O)(=O)c1ccc([C@@H](O)[C@@H](CO)NC(=O)C(Cl)Cl)cc1`, in experiment [1], the efficacy was -14.2%. Besides, the result in experiment [2] was inactive.

As for `CCN(CCO)CCn1c(Cc2ccccc2)nc2c1c(=O)n(C)c(=O)n2C`, in experiment [1], the efficacy is 27.5%. Besides, the outcome in experiment [2] was inactive.

Take `CC(C)(C)CC(C)(C)c1ccc(O)c(-n2nc3ccccc3n2)c1`: the efficacy in experiment [1] is 9.19%. The compound was classed as inactive in experiment [2].

Regarding `Cc1ccccc1C(=O)N1CC/C(=N\OS(=O)(=O)O)c2ccc(Cl)cc21`, the efficacy in experiment [1] is -25%. Moreover, the compound was classed as inactive in experiment [2].

On to `CC(C)(C(=O)c1cccnc1)c1cccnc1`, for which, in experiment [1], the efficacy is 15.8%. Moreover, the compound was called inactive in experiment [2].

Consider `O=C(CCCN1CCC2(CC1)C(=O)NCN2c1ccccc1)c1ccc(F)cc1`, for which the efficacy in experiment [1] is -27.3%. The AC50 in experiment [2] is 1.78 µM (active).

Regarding `C[C@]12C=CC(=O)C=C1CC[C@@H]1[C@@H]2C(=O)C[C@@]2(C)[C@H]1CC[C@]2(O)C(=O)CO`, the efficacy in experiment [1] is -19.9%. In addition, the outcome in experiment [2] was inactive.

Take `O=C(CCBr)N1CCN(C(=O)CCBr)CC1`: in experiment [1], the efficacy was 10.2%. In experiment [2], the compound was called inactive.

For `C[N+]1(CCF)[C@@H]2CC[C@H]1CC(OC(=O)C(O)(c1ccccc1)c1ccccc1)C2` (stereo partly drawn), the efficacy in experiment [1] is -17.5%. Also, in experiment [2], the compound was called inactive.

Turning to `CC(=O)Nc1ccccc1`, the efficacy in experiment [1] is -20.9%. For the same compound, in experiment [2], the call was inactive.

Turning to `CCCCCCNC(=O)n1cc(F)c(=O)[nH]c1=O`, in experiment [1], the efficacy is -33.6%. In experiment [2], the call was inactive.

With `C=CCn1c(=O)n([C@@H]2O[C@H](CO)[C@@H](O)[C@H]2O)c2nc(N)[nH]c(=O)c21`, in experiment [1], the efficacy is -17.7%. Further, the outcome in experiment [2] was inactive.

Take `O=C(O)Cc1cccc(-c2cc(CCCCCCc3ccc(O[C@H]4O[C@H](CO)[C@@H](O)[C@H](O)[C@@H]4O)c(-c4cccc(CC(=O)O)c4)c3)ccc2O[C@H]2O[C@H](CO)[C@@H](O)[C@H](O)[C@@H]2O)c1`: the efficacy in experiment [1] was -7.69%. The result in experiment [2] was inactive.

With `COc1ccc2nc(SCc3ncc(C)c(OC)c3C)[nH]c2c1`, the efficacy in experiment [1] is -11.5%. Also, the compound was called inactive in experiment [2].

`O=C(O)c1cc(=O)c2ccccc2o1`: the efficacy in experiment [1] was -28.1%. In addition, the result in experiment [2] was inactive.

Turning to `Clc1cccc(Cl)c1NC1=NCCN1`, in experiment [1], the efficacy was -12.5%. In experiment [2], the compound was called inactive.

Consider `O=c1cc[nH]c(=O)[nH]1`, for which the efficacy in experiment [1] was 11.9%. Besides, the call in experiment [2] was inactive.

Turning to `CC(N=C(NC#N)Nc1ccncc1)C(C)(C)C` (stereo not drawn), the efficacy in experiment [1] was -23.2%. The outcome in experiment [2] was inactive.

As to `CCCC(=O)OCOC(=O)C1=C(C)NC(C)=C(C(=O)OC)C1c1cccc(Cl)c1Cl` (stereo not drawn), the efficacy in experiment [1] is 17.3%. Moreover, the compound was classed as inactive in experiment [2].

For `NC(=S)N/N=C/c1cccnc1`, the efficacy in experiment [1] was 12.5%. Besides, the compound was called inactive in experiment [2].

Take `CN(C)CCN(Cc1ccsc1)c1ccccn1`: in experiment [1], the efficacy is -18.4%. Also, the compound was classed as inactive in experiment [2].

For `Cc1cc(CCCOc2c(C)cc(-c3noc(C(F)(F)F)n3)cc2C)on1`, the efficacy in experiment [1] was 12.1%. Also, the call in experiment [2] was inactive.
